Laboratory results: the supplement of paper PMC6555819

Key:
Assay in all cases: PBM binding z-score (relative to random genomic background probes); higher = stronger binding; sequences stand for … in GC…GCGATTGACAGCGTAGAATGAAGG
[1] = tested on: FXR:RXRa (NR concentration 270 nM, RXRa partner concentration 90 nM)
Outline: (§1)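 Ligand-free nuclear receptor dimers were bound for 1 h to custom Agilent 4×180K protein-binding microarrays. Detection used antibodies against each partner (one per run). Binding z-scores rest on regression-normalized fluorescence, with random background probes as the reference.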

[2] = tested on: LXRa:RXRa (NR concentration 270 nM, RXRa partner concentration 90 nM)
Outline: as §1

[3] = tested on: LXRa homodimer (NR concentration 270 nM)
Outline: as §1

[4] = tested on: LXRb:RXRa (NR concentration 270 nM, RXRa partner concentration 90 nM)
Outline: as §1

[5] = tested on: LXRb homodimer (NR concentration 270 nM)
Outline: as §1

[6] = tested on: PPARa:RXRa (NR concentration 270 nM, RXRa partner concentration 90 nM)
Outline: as §1

[7] = tested on: PPARg:RXRa (NR concentration 180 nM, RXRa partner concentration 90 nM)
Outline: as §1

[8] = tested on: PPARg:RXRa 270nM:90nM, anti-RXR (NR concentration 270 nM, RXRa partner concentration 90 nM)
Outline: as §1

[9] = tested on: PPARg:RXRa 30nM:10nM, anti-RXR (NR concentration 30 nM, RXRa partner concentration 10 nM)
Outline: as §1

[10] = tested on: PPARg:RXRa 90nM:30nM, anti-RXR (NR concentration 90 nM, RXRa partner concentration 30 nM)
Outline: as §1

[11] = tested on: PPARg:RXRa DBDmut IVT, anti-RXR (DBD mutation: RXRa K156A/R161A, NR concentration 270 nM, RXRa partner concentration 90 nM)
Outline: as §1

[12] = tested on: PPARg:RXRa IVT, anti-PPARg (NR concentration 270 nM, RXRa partner concentration 90 nM)
Outline: as §1

[13] = tested on: PPARg DBDmut:RXRa IVT, anti-PPARg (DBD mutation: PPARg1 K132A/R137A, NR concentration 270 nM, RXRa partner concentration 90 nM)
Outline: as §1

[14] = tested on: PPARg DBDmut IVT, anti-PPARg (DBD mutation: PPARg1 K132A/R137A, NR concentration 270 nM)
Outline: as §1

[15] = tested on: PPARg homodimer (NR concentration 180 nM)
Outline: as §1

[16] = tested on: PXR:RXRa (NR concentration 270 nM, RXRa partner concentration 90 nM)
Outline: as §1

[17] = tested on: PXR homodimer (NR concentration 270 nM)
Outline: as §1

[18] = tested on: RARa:RXR (NR concentration 270 nM, RXRa partner concentration 90 nM)
Outline: as §1

[19] = tested on: RARa homodimer (NR concentration 270 nM)
Outline: as §1

[20] = tested on: RARb:RXRa (NR concentration 270 nM, RXRa partner concentration 90 nM)
Outline: as §1

Row | Sequence | PBM binding z-score [1] | PBM binding z-score [2] | PBM binding z-score [3] | PBM binding z-score [4] | PBM binding z-score [5] | PBM binding z-score [6] | PBM binding z-score [7] | PBM binding z-score [8] | PBM binding z-score [9] | PBM binding z-score [10] | PBM binding z-score [11] | PBM binding z-score [12] | PBM binding z-score [13] | PBM binding z-score [14] | PBM binding z-score [15] | PBM binding z-score [16] | PBM binding z-score [17] | PBM binding z-score [18] | PBM binding z-score [19] | PBM binding z-score [20]
1 | ATATGTAGGTTATCGAGTCATTCAGTTTGCGCAT | 0.672 | 1.1 | 0.419 | 1.04 | 0.701 | 3.37 | 4.61 | 4.14 | 2 | 3.27 | 6.65 | 6.84 | 3.25 | 2.73 | 1.91 | 0.622 | 0.241 | 0.687 | 1 | 0.872
2 | CCGAGTAGGTTATGGGGCATTTAGGCAACGGTGA | 0.297 | 0.407 | 0.011 | 0.603 | -0.473 | 2.22 | 3.51 | 4.47 | 2.4 | 4.37 | 3.07 | 3.53 | -0.425 | -0.513 | 2.12 | -0.00225 | -0.192 | 0.292 | 0.0296 | 0.919
3 | CCGACTGGGGAATAAGGTTACCATAAGCCAGCCC | 0.215 | 1.7 | -0.22 | 0.69 | -0.763 | 1.35 | 1.09 | 1.47 | 0.215 | 1.03 | 1.7 | 1.42 | -0.845 | -0.915 | 0.47 | 0.362 | 0.0229 | 1.11 | -0.12 | 0.793
4 | TATACAGGGCCAAAGGCCAGAGTACGAATGTCGA | 0.18 | 0.14 | -0.21 | -0.197 | 0.431 | 1.38 | 4.12 | 4.61 | 2.62 | 4.32 | -0.282 | 1.6 | 0.275 | -0.0589 | 0.362 | -0.0978 | -0.0965 | 0.479 | -0.305 | 1.53
5 | CTTCCAAGGTCAAAGGTCAGTGAAGAGATGACGG | 8.35 | 7.17 | 4.94 | 6.74 | 2.43 | 7.29 | 11.1 | 9.09 | 8.56 | 10.7 | 4.31 | 5.99 | 1.55 | 2.25 | 5.02 | 7.21 | 2.73 | 8.8 | 3.33 | 5.92
6 | GCTAGTTGGTCAGTCAAAGGTCACACACCGGTCG | 3.52 | 4.41 | 4.17 | 3.94 | 0.493 | 4.62 | 5.33 | 5.92 | 4.22 | 5.9 | 1.51 | 3.42 | -0.105 | 0.277 | 3.62 | 5.2 | 1.01 | 6.33 | 1.11 | 4.36
7 | TAGACTAGGTCATTCAGGGGCCAGTATAGAAAGC | 4.16 | 3.02 | 0.5 | 2.45 | 1.5 | 3.77 | 5.02 | 4.54 | 2.12 | 3.67 | 6.24 | 6.36 | 3.24 | 2 | 2.65 | 2.21 | 0.176 | 3.32 | 0.508 | 3.64
8 | GCTATTCGTTGAAAGGGCAACCGAATGATTCTCG | 0.141 | 0.488 | 0.342 | 0.644 | -0.0285 | 1.61 | 1.23 | 2.56 | 0.831 | 2.16 | 0.00432 | 0.413 | 0.733 | 0.234 | 0.801 | 0.591 | -0.255 | 0.689 | 0.463 | 1.8
9 | TATACAGGGTCCAAGGCCAGAGTACGAATGTCGA | 0.36 | 0.228 | 0.0779 | 0.18 | 1.02 | 0.314 | 0.93 | 0.625 | 0.686 | 0.795 | -0.0833 | 0.889 | 1 | 0.775 | 0.44 | 0.336 | 0.699 | 0.0317 | 0.427 | 1.2
10 | CCTAGTTGGTCAAGATCACACACGCTATAGGTAC | 0.117 | 0.306 | 0.456 | 0.468 | 0.508 | 0.119 | 1.18 | 0.452 | 0.398 | 0.0188 | 1.36 | 1.04 | 0.47 | 1.08 | 1.14 | 0.0789 | 0.685 | -0.0472 | 1.56 | 1.03
11 | TCTGCTAGGTCAGTTGGTCAACTAACGAGCTGCC | 0.974 | 0.627 | -0.58 | 0.38 | 0.371 | 1.63 | 1.12 | 2.14 | 1.02 | 1.81 | 2.83 | 3.32 | 0.661 | 0.786 | -0.104 | 0.269 | -0.861 | 0.622 | -0.954 | 3.27
12 | TCTGCTAGGTCAGTTAGTCAGCTAACGAGCTGCC | 0.761 | 0.452 | -0.662 | 0.131 | -0.11 | 0.983 | -0.0973 | 1.33 | 1.2 | 1.46 | 2.31 | 2.39 | 0.967 | 0.0395 | -0.199 | 0.00438 | -0.871 | 0.377 | -0.653 | 2.89
13 | TAGCATAGGTCAGATCGGGCCAGTATACGCTATA | 3.66 | 2.95 | -0.198 | 2.08 | -0.138 | 3.38 | 1.65 | 1.67 | 0.311 | 1.05 | -0.136 | 0.798 | -0.196 | -0.529 | 0.679 | 2.5 | -0.583 | 2.5 | -0.285 | 3.37
14 | CCGACTGGGGCAAGGTTACCATCACGCACAGCCA | 0.162 | 0.447 | -0.106 | 0.674 | -1.14 | 1.79 | 2.72 | 3.61 | 0.851 | 2.78 | 3.35 | 3.48 | -0.952 | -0.665 | 0.946 | 0.175 | 0.0478 | 0.822 | -0.0498 | 1.5
